In PubChem BioAssay (NCATS):
Records with an inconclusive call do not appear. Where a call stands in place of a potency, no number is given. A number with no mark means an inactive call. Activity calls are given as the source filed them. Unless noted, calls come from the whole dose curve.

Assays:
[1] = qHTS for Inhibitors of the Functional Ribonucleoprotein Complex (vRNP) of Lassa (LASV) Arenavirus: LASV Primary Screen - GLuc reporter signal (AID 1347082; calls by dose curve; tested in HEK293 reporter line; note: nearly all actives have a fitted effect of over 60% in size; for activity change, negative = inhibition: series mostly up to about 57 µM)
[2] = qHTS for Inhibitors of the Functional Ribonucleoprotein Complex (vRNP) of Lassa (LASV) Arenavirus: Viability assay - alamar blue signal for LASV Primary Screen (AID 1347083; calls by dose curve; tested in HEK293 reporter line; note: nearly all actives have a fitted effect of over 80% in size; for activity change, negative = reduced viability: series mostly up to about 57 µM)
[3] = qHTS for Inhibitors of the Functional Ribonucleoprotein Complex (vRNP) of Lymphocytic Choriomeningitis Arenaviruses (LCMV): Viability assay - alamar blue signal for LCMV Primary Screen (AID 1347085; calls by dose curve; tested in HEK293 reporter line; note: nearly all actives have a fitted effect of over 80% in size; for activity change, negative = lower viability: series mostly up to about 57 µM)
[4] = target: Nucleoprotein (Lymphocytic choriomeningitis virus (strain Armstrong)) (UniProt P09992); assay: qHTS for Inhibitors of the Functional Ribonucleoprotein Complex (vRNP) of Lymphocytic Choriomeningitis Arenaviruses (LCMV): LCMV Primary Screen - GLuc reporter signal (AID 1347086); note: nearly all actives have a fitted effect of over 70% in size; for activity change, negative = inhibition: series mostly up to about 57 µM
Potency is the fitted concentration of half-maximal effect.

Chain of Nucleoprotein (Lymphocytic choriomeningitis virus (strain Armstrong)) (P09992 whole entry, looked up): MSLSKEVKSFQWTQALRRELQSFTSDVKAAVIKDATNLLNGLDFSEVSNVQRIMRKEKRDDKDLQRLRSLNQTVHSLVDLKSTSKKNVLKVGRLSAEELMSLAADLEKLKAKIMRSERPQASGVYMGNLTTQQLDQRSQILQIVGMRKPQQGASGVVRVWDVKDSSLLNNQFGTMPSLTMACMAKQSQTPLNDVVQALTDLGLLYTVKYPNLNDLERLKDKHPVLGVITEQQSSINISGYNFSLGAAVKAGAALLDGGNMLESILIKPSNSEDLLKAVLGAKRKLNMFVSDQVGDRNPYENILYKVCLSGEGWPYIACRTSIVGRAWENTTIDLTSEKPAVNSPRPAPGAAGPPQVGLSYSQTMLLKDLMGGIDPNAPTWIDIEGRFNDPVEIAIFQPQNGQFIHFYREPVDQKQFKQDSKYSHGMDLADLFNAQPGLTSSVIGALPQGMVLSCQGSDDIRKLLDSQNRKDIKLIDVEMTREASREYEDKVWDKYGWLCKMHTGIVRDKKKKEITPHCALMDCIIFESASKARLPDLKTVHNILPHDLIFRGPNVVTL

Structure (SMILES) | Potency [1] | Potency [2] | Potency [3] | Potency [4] | activity change, negative = inhibition [1] | activity change, negative = reduced viability [2] | activity change, negative = lower viability [3] | activity change, negative = inhibition [4]
C[C@H]1[C@H](C)CC[C@]2(C(=O)O)CC[C@]3(C)C(=CC[C@@H]4[C@@]5(C)C[C@@H](O)[C@H](O)C(C)(C)[C@@H]5CC[C@]43C)[C@H]12 | inactive | inactive | inactive | inactive | – | – | – | –
CC(=O)c1ccccc1O | inactive | inactive | inactive | inactive | – | – | – | –
C=C(C)C(O)Cc1c(OC)ccc(C(=O)/C=C/c2ccc(O)cc2)c1O (stereo not given) | inactive | inactive | inactive | inactive | – | – | – | –
CCCCCCOC(=O)c1ccccc1 | inactive | inactive | inactive | inactive | – | – | – | –
CCc1cnn2c(NCc3ccc[n+]([O-])c3)cc(N3CCCC[C@@H]3CCO)nc12 | 109 nM (active) | 38.5 nM (active) | 38.5 nM (active) | 48.5 nM (active) | – | – | – | –
C[C@@H]1C(=O)CC2C(C)(C)CCC[C@]2(C)[C@@]1(O)CCc1ccoc1 (stereo not given in full) | inactive | inactive | inactive | inactive | – | – | – | –
O=C(/C=C/c1ccc(O)cc1)OCc1occc(=O)c1O[C@@H]1OC(CO)[C@@H](O)[C@H](O)[C@@H]1O (stereo not given in full) | inactive | inactive | inactive | inactive | – | – | – | –
CCCCCCCCCCCCCCC | inactive | inactive | inactive | inactive | – | – | – | –
O=c1oc(-c2ccc(O)c(O)c2)cc2cc(O)cc(O)c12 | inactive | inactive | inactive | inactive | – | – | – | –
CC(C)C/C=C(\C=O)c1ccccc1 | inactive | inactive | inactive | inactive | – | – | – | –
CC(C)=CCC/C(C)=C/Cc1c(O)ccc(C(=O)/C=C/c2ccc(O)cc2)c1O | inactive | inactive | inactive | inactive | – | – | – | –
C/C=C1/C[C@@H](C)[C@@](C)(O)C(=O)OCC2=CCN3CC[C@@H](OC1=O)[C@@H]23 | inactive | inactive | inactive | inactive | – | – | – | –
CCCC(C)C(O)CC (stereo not given) | inactive | inactive | inactive | inactive | – | – | – | –
CC(=O)O[C@H]1C[C@@H]2CC[C@@]1(C)C2(C)C | inactive | inactive | inactive | inactive | – | – | – | –
O=P(O)(O)OC[C@H]1O[C@](O)(COP(=O)(O)O)[C@@H](O)[C@@H]1O | inactive | inactive | inactive | inactive | – | – | – | –
Nc1nc(Cl)nc2c1ncn2[C@@H]1O[C@H](CO)C(O)[C@H]1O (stereo not given in full) | inactive | inactive | inactive | inactive | – | – | – | –
CC(C)=CCC1=C(O)[C@](O)(CC=C(C)C)C(=O)C(C(=O)CC(C)C)=C1O | inactive | inactive | inactive | inactive | – | – | – | –
OC(CC(O)c1ccccc1)c1ccccc1 (stereo not given) | inactive | inactive | inactive | inactive | – | – | – | –
Nc1nc2c(ncn2[C@@H]2O[C@H](CO)[C@@H](O)[C@@H]2O)c(=O)[nH]1 | inactive | inactive | inactive | inactive | – | – | – | –
CCCCC/C=C\C=C\C(=O)OCC | inactive | inactive | inactive | inactive | – | – | – | –

Structure (SMILES) | Potency [1] | Potency [2] | Potency [3] | Potency [4] | activity change, negative = inhibition [1] | activity change, negative = reduced viability [2] | activity change, negative = lower viability [3] | activity change, negative = inhibition [4]
Clc1cccc(-c2nnnn2Cc2cccnc2)c1Cl | inactive | inactive | inactive | inactive | – | – | – | –
COc1cc(OC)c2c(c1)C(=O)OC2 | inactive | inactive | inactive | inactive | – | – | – | –
C=CC(C)(CCC=C(C)C)OC(=O)CC (stereo not given) | inactive | inactive | inactive | inactive | – | – | – | –
C[C@]12CCC3C(CC[C@H]4C[C@H](O)CC[C@]34C)C1C[C@H](O)[C@@H]2O (stereo not given in full) | inactive | inactive | inactive | inactive | – | – | – | –
c1ccc2cnccc2c1 | inactive | inactive | inactive | inactive | – | – | – | –
COc1c2c(cc3oc(CO[C@@H]4O[C@H](CO)[C@@H](O)[C@H](O)[C@H]4O)cc(=O)c13)O[C@H](C(C)(C)O)C2 | inactive | inactive | inactive | inactive | – | – | – | –
C=C1C2C[C@H](O)C(C)(C)[C@@]2(O)[C@H](O)C[C@]23C[C@@](C)(O)[C@H](CC[C@H]12)[C@H]3O (stereo not given in full) | inactive | inactive | inactive | inactive | – | – | – | –
COc1cc(CCC(C)=O)ccc1O | inactive | inactive | inactive | inactive | – | – | – | –
Cc1cc(O)c2c(c1)C(O)(C1OC(CO)C(O)C(O)C1O)c1cccc(O)c1C2=O (stereo not given) | inactive | inactive | inactive | inactive | – | – | – | –
CC(C)=CCC/C(C)=C/COc1c2ccoc2cc2oc(=O)ccc12 | inactive | inactive | inactive | inactive | – | – | – | –
COC1C(O)C(O)C(O)C(O)C1O (stereo not given) | inactive | inactive | inactive | inactive | – | – | – | –
COc1cc(O)c2c(=O)c3c(OC)c(O)ccc3oc2c1 | inactive | inactive | inactive | inactive | – | – | – | –
CC(=O)[C@@]1(O)CCC2C3CC[C@H]4C[C@@H](O)CC[C@]4(C)C3CC[C@@]21C (stereo not given in full) | inactive | inactive | inactive | inactive | – | – | – | –
CCCCC[C@H](O)/C=C/C=C/C/C=C\CCCC(=O)O | – | – | – | – | -30.5% [at 0.757 µM] | -19.5% [at 0.757 µM] | 9.71% [at 0.757 µM] | 8.09% [at 0.757 µM]
Cc1[nH]c(C=C2C(=O)Nc3ccc(S(=O)(=O)N(C)c4cccc(Cl)c4)cc32)c(C)c1C(=O)N1CCN(C)CC1 | inactive | inactive | inactive | inactive | – | – | – | –
CC(C)=CCC/C(C)=C/CC/C(C)=C/CO | inactive | inactive | inactive | inactive | – | – | – | –
O=C1c2c(O)cc(O)cc2O[C@H](c2cc(O)c(O)c(O)c2)[C@H]1O | inactive | inactive | inactive | inactive | – | – | – | –
[3H]C([3H])([3H])C(O)(CCC[C@@H](C)C1CC[C@H]2/C(=C/C=C3/C[C@@H](O)CCC3=C)CCC[C@]12C)C([3H])([3H])[3H] (stereo not given in full) | inactive | inactive | inactive | inactive | – | – | – | –
CC(C)CCCC(=O)O | inactive | inactive | inactive | inactive | – | – | – | –
CCCC/C=C/C=C\C=O | inactive | inactive | inactive | inactive | – | – | – | –

Structure (SMILES) | Potency [1] | Potency [2] | Potency [3] | Potency [4] | activity change, negative = inhibition [1] | activity change, negative = reduced viability [2] | activity change, negative = lower viability [3] | activity change, negative = inhibition [4]
c1ccc2c(c1)ccc1ccccc12 | inactive | inactive | inactive | inactive | – | – | – | –
Cc1cc(OCCCc2c(C(=O)O)n(Cc3cccnc3)c3c(-c4c(COc5ccc(N6CCN([S+](C)(=O)[O-])CC6)cc5)nn(C)c4C)cccc23)cc(C)c1Cl | inactive | inactive | inactive | inactive | – | – | – | –
CC1(C)CCc2c([nH]c3ccccc3c2=O)O1 | inactive | inactive | inactive | inactive | – | – | – | –
COc1ccc(CC2c3cc(OC)c(OC)cc3CCN2C)cc1O (stereo not given) | inactive | inactive | inactive | inactive | – | – | – | –
CCCCCC(C)O (stereo not given) | inactive | inactive | inactive | inactive | – | – | – | –
C/C=C(/C)C(=O)O[C@H]1CC(C)=CC(=O)[C@@]2(C)CC[C@@](O)(C(C)C)[C@H]12 | inactive | inactive | inactive | inactive | – | – | – | –
CO[C@H]1C[C@H](O[C@H]2[C@H](C)O[C@@H](O[C@@H]3/C(C)=C/C[C@@H]4C[C@@H](C[C@]5(C=C[C@H](C)[C@@H](C6CCCCC6)O5)O4)OC(=O)[C@@H]4C=C(C)[C@@H](O)[C@H]5OC/C(=C\C=C\[C@@H]3C)[C@]54O)C[C@@H]2OC)O[C@@H](C)[C@@H]1O | inactive | inactive | inactive | inactive | – | – | – | –
C/C(=C/CCC(C)[C@H]1CC[C@@]2(C)C3=C(CC[C@]12C)[C@@]1(C)CCC(=O)C(C)(C)[C@@H]1CC3)C(=O)O (stereo not given in full) | inactive | inactive | inactive | inactive | – | – | – | –
COC(=O)c1cc2c([nH]c3ccccc32)c(C)n1 | inactive | inactive | inactive | inactive | – | – | – | –
CC1(C)O[C@@H]1COc1c2ccoc2cc2oc(=O)ccc12 | inactive | inactive | inactive | inactive | – | – | – | –
COc1c(OC)c(O)c2c(=O)cc(-c3c(O)cccc3O)oc2c1OC | inactive | inactive | inactive | inactive | – | – | – | –
C/C(=C\COc1c2ccoc2cc2oc(=O)ccc12)CCC(O)C(C)(C)O (stereo not given) | inactive | inactive | inactive | inactive | – | – | – | –
COc1ccc2c(c1)OC[C@H]1c3cc4c(cc3O[C@@H]21)OCO4 | inactive | inactive | inactive | inactive | – | – | – | –
O=C1N[C@@H](Cc2c[nH]c3ccccc23)C(=O)N[C@H]1Cc1c[nH]c2ccccc12 | inactive | inactive | inactive | inactive | – | – | – | –
C=CC(C)(O)CCC=C(C)C (stereo not given) | inactive | inactive | inactive | inactive | – | – | – | –
COc1cccc(OC)c1 | inactive | inactive | inactive | inactive | – | – | – | –
COC(=O)C1=CO[C@@H](O[C@@H]2O[C@H](CO)[C@@H](O)[C@H](O)[C@H]2O)C2C1CC(O)O[C@H]2C (stereo not given in full) | inactive | inactive | inactive | inactive | – | – | – | –
COc1c2ccc(OCC/C(C)=C/C(=O)C=C(C)C)cc2nc2occc12 | inactive | inactive | inactive | inactive | – | – | – | –
C[C@]12CCC3C(C[C@@H](O)[C@H]4C[C@@H](O)CC[C@]34C)C1CC[C@@H]2O (stereo not given in full) | inactive | inactive | inactive | inactive | – | – | – | –
CC(C)(O[C@@H]1O[C@H](CO)[C@@H](O)[C@H](O)[C@H]1O)[C@H]1Cc2cc3ccc(=O)oc3cc2O1 | inactive | inactive | inactive | inactive | – | – | – | –
